Whole data set: some 110,000 compounds, median “z-score” near -0.1, cut for the highest 2% near 2. For the sample, the highest values were picked, then their nearest neighbours and some compounds at random. Calls of active or inactive are those of the source.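 Rule for the calls: active = z-score in the third read window above 3 or below -3; inactive = the rest.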

Sequence of Metabotropic glutamate receptor 8 (Rattus norvegicus) (P70579 whole entry, looked up): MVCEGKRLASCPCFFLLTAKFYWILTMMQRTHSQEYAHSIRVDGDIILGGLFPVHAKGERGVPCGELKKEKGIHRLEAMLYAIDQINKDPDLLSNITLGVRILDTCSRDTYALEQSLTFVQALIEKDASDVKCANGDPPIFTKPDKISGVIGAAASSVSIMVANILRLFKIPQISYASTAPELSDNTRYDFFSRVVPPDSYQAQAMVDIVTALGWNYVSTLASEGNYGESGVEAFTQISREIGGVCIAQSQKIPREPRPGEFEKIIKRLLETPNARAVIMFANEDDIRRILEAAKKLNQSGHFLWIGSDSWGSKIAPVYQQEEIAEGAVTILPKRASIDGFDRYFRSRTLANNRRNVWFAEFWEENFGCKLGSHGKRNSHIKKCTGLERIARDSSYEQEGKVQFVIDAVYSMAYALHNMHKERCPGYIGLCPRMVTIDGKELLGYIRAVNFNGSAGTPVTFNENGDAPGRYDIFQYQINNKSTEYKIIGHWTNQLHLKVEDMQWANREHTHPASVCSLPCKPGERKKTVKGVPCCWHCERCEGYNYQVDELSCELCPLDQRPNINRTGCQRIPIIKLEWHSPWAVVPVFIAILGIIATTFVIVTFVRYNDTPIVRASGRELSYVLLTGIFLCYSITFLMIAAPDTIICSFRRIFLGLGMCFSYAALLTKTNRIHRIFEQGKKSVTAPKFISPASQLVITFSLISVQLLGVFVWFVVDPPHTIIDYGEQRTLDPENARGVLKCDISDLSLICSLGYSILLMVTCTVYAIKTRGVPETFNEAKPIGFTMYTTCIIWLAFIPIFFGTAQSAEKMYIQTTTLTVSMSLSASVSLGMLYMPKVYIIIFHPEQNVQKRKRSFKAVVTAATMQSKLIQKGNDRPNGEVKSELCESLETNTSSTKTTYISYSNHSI

This assay has as its target Metabotropic glutamate receptor 8 (Rattus norvegicus) (UniProt P70579). Nature of the assay: mGluR8 Gi/Go-coupled signaling modulation – cell-based, rat, thallium flux, HTS, primary screen (AID 488969). To be noted: HEK293 rat mGluR8, GIRK (G protein-gated inwardly rectifying potassium channel) thallium flux, FluoZin2; at 10 µM; stronger effect = higher value; submaximal glutamate (EC20) added with thallium.
Turning to `CC1=NN(c2ccccc2)C(=O)C1C(=O)c1ccccc1` (stereo not drawn), the z-score was -0.168.

`S=c1[nH]nc(-c2cc3ccccc3o2)n1Cc1ccccc1` came in with a z-score of 2.66.

Regarding `c1ccc2c(c1)CC1(CCCC1)n1nnnc1-2`, the z-score is -0.648.

The compound `COc1ccc(NC(=O)Cn2c(=O)n(CC(=O)NCc3ccco3)c(=O)c3ccccc32)cc1` registered a z-score of 0.213.

Compound `N#CCC(=O)N/N=C1\CCCCC1C1CCCCC1` (stereo not drawn) returned a z-score of 0.419.

In turn, `Cc1cccc(NC(=S)N/N=C/c2c[nH]c3ccccc23)c1` returned a z-score of -0.0914.

As to `CCC/C(=N/NC(=O)c1csc(C)c1C)c1ccc(Cl)s1`, the z-score was 5.92 (active).

In the case of `Cc1nc2ccccn2c1-c1nnco1`, the z-score is 0.116.

For `O=C(NC(=S)N1CCc2ccccc21)c1ccccc1Br`, the z-score is 11.2 (active).

`CSc1nc2ccc(NC(=O)c3nn(C(C)C)c(=O)c4ccccc34)cc2s1` showed a z-score of -0.391.

The compound `Nc1ccc(Sc2cnn(-c3ccccc3)c(=O)c2Cl)cc1` had a z-score of -2.01.

`Cc1ccc(C)c(OCC(O)CN2C(C)CCCC2C)c1` (stereo not drawn): the z-score was 3.05 (active).

Turning to `O=C1c2cccc3c(N4CCCCC4)ccc(c23)C(=O)N1CCO`, the z-score turned out to be -0.897.

For `Cc1ccc(-c2n[nH]c(=S)n2/N=C/c2ccc(C)o2)cc1`, the z-score was -1.27.

On to `C=C(C)c1cccc(C(C)(C)NC(=O)N2CC(C)OC(C)C2)c1` (stereo not drawn), for which the z-score was -0.0325.

As to `CCc1ccc2[nH]c(=O)c(CN(CCN(C)C)C(=O)Nc3ccccc3)cc2c1`, the z-score amounted to -0.0486.

Take `Cc1ccc(CSc2nc3ccncc3[nH]2)cc1`: the z-score turned out to be 2.46.

Compound `CC1CCN(C(=O)C2CCN(S(=O)(=O)c3cccnc3)CC2)CC1` displayed a z-score of 2.03.

`CCOC(=O)Nc1cc2c(cc1C(C)=O)OCO2` gave a z-score of 0.657.

The compound `O=C(COC(=O)Cc1cccc2ccccc12)Nc1ccccc1-c1ccccc1` came in with a z-score of -0.174.

Consider `O=C(NNC(=O)c1sccc1-n1cccc1)c1cccc(Cl)c1`, for which the z-score is 4.1 (active).

For the compound `Cc1occc1C(=O)Nc1ccc2ccccc2c1`, the z-score stood at 2.19.

`CSc1ccc(Cc2ccc(Cl)cc2Cl)nn1` showed a z-score of -0.154.

For `O=C(NN1CCOCC1)c1cc(-c2ccc(Br)cc2)nc2ccccc12`, the z-score came out at 2.02.

The compound `CCc1ccc2c(c1)C1(C(=O)N2)N2CCCC2C(C(=O)c2ccc3ccccc3c2)C12C(=O)Nc1ccccc12` (stereo not drawn) yielded a z-score of -0.276.

On to `S=C1NCCOCCOCCOCCN1`, for which the z-score was -0.259.

In turn, `CCOc1ccccc1C1CC(c2ccc(F)cc2)Nc2nc(N)nn21` (stereo not drawn) came in with a z-score of -0.0345.

In turn, `O=C(Nc1ccccc1)c1cccc(N2C(=O)CCC2=O)c1` displayed a z-score of -0.0312.

In turn, `CC(=O)c1ccc(OC(=O)N(c2ccccc2)c2ccccc2)cc1` displayed a z-score of 2.99.

Consider `CC(C)Oc1cccc(C(=O)NC(=S)Nc2ccc3c4c(cccc24)CC3)c1`, for which the z-score is 1.24.

For `O=C(/C=C/c1ccc(F)cc1)N1CCCN(C(=O)/C=C/c2ccc(F)cc2)CC1`, the z-score was found to be -0.668.

In turn, `Cc1cccc(N=Cc2cc3c(cc2[N+](=O)[O-])OCO3)c1` registered a z-score of -0.0653.

As for `CC(=O)Nc1nnc(C)s1`, the z-score was 3.66 (active).

Consider `CCCn1cc(NC(=O)C2CC(c3cccc(Br)c3)=NO2)cn1` (stereo not drawn), for which the z-score is -0.352.

The compound `CC(C)Cn1c(-c2ccc(Br)o2)n[nH]c1=S` registered a z-score of 1.12.

Turning to `COc1ccc(C)cc1NC(=O)CSc1nnc(-c2ccccn2)n1Cc1ccco1`, the z-score is 0.359.

`Cc1nc(C)c(C(=O)Nc2ccccc2-c2ccccc2)o1`: the z-score was -0.0653.

Regarding `CCOC(=O)c1sc(NC(=S)NC(=O)c2ccco2)nc1C`, the z-score is 7.57 (active).

In turn, `NC(=S)N=Nc1c(O)n(Cc2ccccc2)c2ccccc12` came in with a z-score of 0.17.

Take `Clc1cccc(-c2cc3nc4c(c(N5CCNCC5)n3n2)CCCC4)c1`: the z-score is 2.71.

Take `Cc1ccc(-n2nnnc2SC(C)C(=O)NCC(=O)Nc2ccc(F)c(F)c2F)c(C)c1` (stereo not drawn): the z-score is -0.287.

With `CCC(Oc1ccccc1)C(=O)N1CCN(C(=O)C(CC)Oc2ccccc2)CC1` (stereo not drawn), the z-score is -0.159.

In the case of `Clc1ccccc1CSc1nc2ccncc2[nH]1`, the z-score was 0.533.

For `CC1CCN(C(=S)NC(=O)c2ccccc2)CC1`, the z-score is 4.42 (active).

Compound `COC(=O)COc1ccc(Cl)cc1C1Nc2ccccc2C(=O)N1c1ccc(OC)cc1` (stereo not drawn) showed a z-score of -0.642.

The compound `CCCCCCOC(=O)/C=C/c1c(C)[nH]c(=O)[nH]c1=O` returned a z-score of -0.139.

With `NS(=O)(=O)c1ccc(CCNC(=O)C2CCN(S(=O)(=O)c3cnc[nH]3)CC2)cc1`, the z-score amounted to -0.00955.

Regarding `Cc1cc(=O)[nH]c(SCC(=O)N2CCCc3ccccc32)n1`, the z-score was 0.265.

For the compound `O=c1c2ccccc2[nH]c(=S)n1CCCN1CCN(C2CCCCC2)CC1`, the z-score is 10.2 (active).

As to `O=C(NC(=S)NCC1CCCO1)c1ccc(Cl)cc1Cl` (stereo not drawn), the z-score was -0.218.

Turning to `O=C(CSc1nnc2ccccn12)Nc1nsc(-c2ccccc2)n1`, the z-score was 3.63 (active).

With `N#CCCN(Cc1cccnc1)C(=O)Nc1ccccc1`, the z-score was -0.271.

`CCOC(=O)C(CC)Sc1nnc2c3cc(C)ccc3n(C)c2n1` (stereo not drawn) registered a z-score of -0.798.

`O=C(CSC1=NS(=O)(=O)c2ccccc21)Nc1ccccc1` showed a z-score of -0.326.

For `CCCCN(CCCC)S(=O)(=O)c1ccc(NC(=O)c2cccs2)cc1`, the z-score was 0.572.

For `O=C(NCC1CCCO1)c1cccc(Br)c1` (stereo not drawn), the z-score came to 0.348.

Compound `CCCCCCn1cnc2c(c1=O)c1nc3ccccc3nc1n2Cc1cccs1` registered a z-score of -1.43.

In turn, `CN(C)CC/C=C1/c2ccccc2Sc2c(O)cc(Cl)cc21` showed a z-score of 1.62.

With `COc1ccc(NC(=O)CCCn2c(=S)[nH]c3ccccc3c2=O)cc1`, the z-score is -0.514.

The compound `O=C(NCC(=O)N(CC1CCCO1)C(C(=O)NC1CCCCC1)c1ccc(F)cc1)c1ccco1` (stereo not drawn) came in with a z-score of 0.579.

Consider `Cc1cccc2c(=O)cc(C)n(CC(=O)N3CCCCC3)c12`, for which the z-score was 3.39 (active).

In turn, `CCCS(=O)(=O)N1CCCC(C(=O)NC2CCCCC2)C1` (stereo not drawn) had a z-score of 0.0604.

`CCOc1cc(-c2nc(-c3cc(OC)c(OC)c(OC)c3)no2)cc(OCC)c1OCC` registered a z-score of 0.87.

`CC(=O)c1cccc(NC(=S)NC(=O)c2ccccc2)c1` showed a z-score of 1.63.

In turn, `O=C(NNC(=O)C1CCCO1)c1ccc(F)cc1` (stereo not drawn) registered a z-score of -0.154.

For `NC(=O)C1(NC(=O)[C@@H]2CC3(CC(c4cccc(NC(=O)[C@@H]5CCC(=O)N5)c4)=NO3)CN2C(=O)Cc2ccc(C(F)(F)F)cc2)CC1` (stereo partly drawn), the z-score came to -0.279.

Take `Cc1ccc(C(=O)NC(=S)Nc2ccccc2C(F)(F)F)cc1C`: the z-score was 5.48 (active).

The compound `CCC(C(=O)OC)n1cnc2c(nnn2-c2ccc(OC)cc2)c1=O` (stereo not drawn) yielded a z-score of -0.912.

Consider `O=C(/C=C/c1ccccc1Cl)NCc1ccco1`, for which the z-score was -0.133.

For the compound `Cc1onc(-c2ccccc2)c1C(=O)Nc1nc2c(s1)CCCC2`, the z-score is 0.165.

`CCc1nnc(NS(=O)(=O)c2ccc(NC(=S)NC(=O)c3ccc(Br)cc3)cc2)s1` gave a z-score of -1.21.

Compound `C=CCn1c(N)c(C(=O)NCC2CCCO2)sc1=S` (stereo not drawn) had a z-score of 0.129.

`O=C(c1cccn(Cc2cccc(Cl)c2)c1=O)N1CCOCC1` had a z-score of 0.0735.

In the case of `O=C(NN=C1C2CC3CC(C2)CC1C3)c1cccs1`, the z-score is 0.589.

As to `COCc1cc(=O)[nH]c(Nc2nc(C)c3ccccc3n2)n1`, the z-score was -0.43.

Consider `C=CCNC(=S)N/N=C(\C)c1ccc(OC)cc1`, for which the z-score was found to be 2.03.

The compound `COc1ccc(OCC(=O)NNC(=O)c2cccs2)cc1` yielded a z-score of 0.919.

`COc1ccc(CNC(=O)CCSCc2ccccc2Cl)c(OC)c1`: the z-score is -0.407.

On to `CCc1nnc(NS(=O)(=O)c2ccc(N=Cc3c(C)[nH]n(-c4ccc(Cl)cc4)c3=O)cc2)s1`, for which the z-score was -0.276.

Regarding `COC(=O)c1ccccc1NC(=O)c1cc(-c2ccc(O)cc2)on1`, the z-score is -0.322.

`CCCCCC(=O)NC(=S)NNC(=O)c1ccc([N+](=O)[O-])cc1` had a z-score of 2.66.

`O=C(Oc1c(Cl)cc(Cl)c2cccnc12)N1CCOCC1` showed a z-score of -0.0144.

Take `O=C1C(=O)N(CNc2cccnc2)c2ccccc21`: the z-score is -0.21.

`Cc1nn(Cc2c(F)c(F)c(F)c(F)c2F)c(C)c1NC(=O)c1ccc(COc2ccccc2Cl)o1` showed a z-score of -0.506.

Take `NC(=O)C1CCN(Cc2nc3ccccc3c(=O)[nH]2)CC1`: the z-score turned out to be -0.276.

The compound `Cc1cccc(-n2ncc3c(NCCCO)ncnc32)c1` showed a z-score of 0.607.

As to `Cc1ccccc1N=C1NC(=O)CS1`, the z-score was 0.516.

`CCOc1ccc(C(=O)NCCc2ccccc2)cc1` showed a z-score of 0.0133.

In turn, `O=C(Nc1ccc2c(c1)OCO2)C1CCN(C(=O)CSc2ncnc3ccccc23)CC1` showed a z-score of -0.185.

The compound `Cn1cc(Cl)c(C(=O)Nc2nc3ccc(Cl)cc3s2)n1` yielded a z-score of 0.119.

`O=C(/C=C/c1ccccc1)c1cc(Br)ccc(=O)c1O`: the z-score is 14 (active).

On to `Cc1cccc(/C=C2\CS/C(=C\c3cccc(C)c3)C2=O)c1`, for which the z-score is -0.0758.

Compound `COc1ccc(OC)c(C2C(C(N)=O)=C(C)Nc3nc(-c4cccc(Cl)c4)nn32)c1` (stereo not drawn) showed a z-score of 1.16.

For `O=C(Cc1cccs1)Nc1cccnc1`, the z-score is 3.36 (active).

On to `CC12CCC(C(=O)N3CCc4ccccc43)(CC1=O)C2(C)C` (stereo not drawn), for which the z-score is 0.155.

Take `COc1ccc(C(=O)Nn2cnnc2)cc1`: the z-score was -0.00169.

With `FC(F)Oc1ccc(NC(=S)NCc2ccccc2)cc1Cl`, the z-score is 0.178.

Consider `S=c1[nH]cc(-c2ccccc2)n1-c1ccccc1Cl`, for which the z-score is 0.447.

On to `CN1CCN(C(=S)NC(=O)/C=C/c2ccccc2)CC1`, for which the z-score was 0.401.

In the case of `CC(C)=CCC/C(C)=C/C=N/NC(=O)c1ccc([N+](=O)[O-])cc1`, the z-score was 1.52.

Compound `O=C(CCSc1ccc(Cl)cc1)N1CCOCC1` yielded a z-score of -0.207.

Consider `O=C(C[n+]1ccc2ccccc2c1)Nc1cc(C(F)(F)F)ccc1Cl`, for which the z-score is -0.746.

On to `CCN1CCN(C(=S)NCc2ccc(C)cc2)CC1`, for which the z-score was 0.0391.

In the case of `CCCOC(=O)NC(CC)COC(=O)Nc1cccc(C)c1C` (stereo not drawn), the z-score was 3.15 (active).

In turn, `COc1nc(-c2ccccc2)ccc1-c1noc(-c2ccccc2)n1` displayed a z-score of 0.293.

Compound `CCOC(=O)c1cc(NC(=O)c2cc(C)on2)cc(C(=O)OCC)c1` came in with a z-score of -0.369.

For `Clc1ccc(CNCCC2=CCCCC2)cc1`, the z-score is 2.27.

With `CCN(c1ccccc1)S(=O)(=O)c1ccc(NC(=S)NC(=O)c2ccc(Br)o2)cc1`, the z-score was 5.31 (active).

Turning to `O=C(Cn1c(SCc2ccccc2)nc2ccccc21)N1CCOCC1`, the z-score was -0.096.

For `CC(=O)NC(CC(=O)Nc1cccc(S(=O)(=O)N2CCCCC2)c1)c1ccccc1` (stereo not drawn), the z-score is 0.132.

On to `COc1nc2ccccc2c(=O)n1OCC(C)C`, for which the z-score was 0.0226.

In turn, `C#CCOC(=O)C(NC(=O)c1ccccc1)=C1CCCCC1` registered a z-score of -0.603.

`O=C(NNS(=O)(=O)c1ccc(Cl)cc1)c1sccc1-n1cccc1`: the z-score was 0.249.

For the origin of these results see PubChem BioAssay AID488969 (Vanderbilt High Throughput Screening Facility, 2010).
